{
  "source": "paper PMC4552634",
  "about": "“A New Set of Chemical Starting Points with Plasmodium falciparum Transmission-Blocking Potential for Antimalarial Drug Discovery” (PLoS ONE, 2015)",
  "note": "About 3,200 (25%) of roughly 13,000 compounds showed an effect of 50% or more. Some of the results follow.",
  "data": [
    {"system": "P. falciparum stage V gametocytes", "parameters": "BacTiter-Glo ATP luminescence viability of purified stage V gametocytes in 384-well plates, per cent inhibition versus DMSO", "settings": "48 h, 5 µM; inhibitor", "units": {"% Inhibition": "%"}, "values": [
      {"smiles": "CC(C)[C@H](NC(=O)c1ccc(O)c(-c2ccc(Cl)c(Cl)c2)c1)C(=O)NCCN(C)C", "note": "[TCMDC-140863]", "% Inhibition": 10.43},
      {"smiles": "O=S(=O)(NCCN1CCCC1)c1ccc(-c2cccc(CNC3Cc4ccccc4C3)c2)cc1", "note": "[TCMDC-132215]", "% Inhibition": 70.89},
      {"smiles": "Cc1c(CNCCN2CCCCC2)c(C(=O)O)c(C)n1Cc1ccc(Cl)cc1", "note": "[TCMDC-125269]", "% Inhibition": 31.51},
      {"smiles": "CCCCCCNC(=O)C(N)CCCC(N)C(=O)NCCCCCC", "note": "(stereo not drawn) [TCMDC-131401]", "% Inhibition": 16.24},
      {"smiles": "COc1cc(C2NCC3(CCOCC3)c3cc4c(cc32)OCCO4)cc(OC)c1OC", "note": "(stereo not drawn) [TCMDC-125743]", "% Inhibition": -20.6},
      {"smiles": "Cc1[nH]c(C)c(-c2ccc(-c3cccc(C(F)(F)F)c3)nc2)c(=O)c1Br", "note": "[TCMDC-135911]", "% Inhibition": 22.21},
      {"smiles": "CN(C)CCOc1cccc(-c2cnc(N)c(-c3nc4ccc(S(C)(=O)=O)cc4[nH]3)c2)c1", "note": "[TCMDC-133722]", "% Inhibition": 17.79},
      {"smiles": "Cc1[nH]c2ccccc2c1C(=O)C(C)Sc1nnc(-c2ccccc2Br)[nH]1", "note": "(stereo not drawn) [TCMDC-125114]", "% Inhibition": 93.54},
      {"smiles": "O=C(Nc1ccc(Cl)cc1)c1cccc(S(=O)(=O)NC2CCN(CC3CCCCC3)CC2)c1", "note": "[TCMDC-132807]", "% Inhibition": 80.59},
      {"smiles": "S=C(NCCc1ccccc1)Nc1ccc2ncsc2c1", "note": "[TCMDC-139021]", "% Inhibition": -23.08},
      {"smiles": "CCCCNS(=O)(=O)c1ccc(NC(=O)c2cc([N+](=O)[O-])ccc2Cl)cc1", "note": "[TCMDC-124345]", "% Inhibition": 83.43},
      {"smiles": "Cc1ccccc1CNc1noc(-c2c(F)cccc2Cl)n1", "note": "[TCMDC-133373]", "% Inhibition": 21.36},
      {"smiles": "Cc1ccc(NC(=O)NC2CCN(c3ccnc4cc(Cl)ccc34)C2)cc1", "note": "(stereo not drawn) [TCMDC-133651]", "% Inhibition": 27.92},
      {"smiles": "COc1ccc(C(=O)Nc2ccc3nc(N4CCCCC4)cc(C)c3c2)cc1[N+](=O)[O-]", "note": "[TCMDC-125448]", "% Inhibition": -8.807},
      {"smiles": "COc1ccc(CNCc2cccc(-c3cccc(-c4nc5ccccc5[nH]4)c3)c2)cc1", "note": "[TCMDC-132716]", "% Inhibition": -25.62},
      {"smiles": "Cc1ccc(C2CCN(CCCCNC(=O)c3ccc(NC(=O)c4ccc(Cl)cc4)cc3)CC2)c(OCC2CC2)c1", "note": "[TCMDC-138541]", "% Inhibition": 76.06},
      {"smiles": "CC(=O)Nc1ccc(OCCN(CC(C)C)c2ccc(C(F)(F)F)c(C#N)c2)c(Cl)c1", "note": "[TCMDC-132793]", "% Inhibition": 18.14},
      {"smiles": "O=C(Nc1ccc(Cl)cc1)Nc1cccc(CCNCc2ccccc2)c1", "note": "[TCMDC-141913]", "% Inhibition": 74.03},
      {"smiles": "Cc1[nH]c(C)c(-c2ccc(Oc3ccc(Cl)cc3)cc2)c(=O)c1I", "note": "[TCMDC-137393]", "% Inhibition": 12.14},
      {"smiles": "CCN1CCN(CCCCNc2c3ccccc3nc3ccccc23)CC1", "note": "[TCMDC-137570]", "% Inhibition": 80.96},
      {"smiles": "O=C(/C=C/c1ccc(Cl)c(Cl)c1)NCCCCCN1CCC(C(=O)Nc2ccc(Cl)c(Cl)c2)CC1", "note": "[TCMDC-136124]", "% Inhibition": 40.37},
      {"smiles": "CCC(C)Oc1ccc(CCCON2C(N)=NC(N)=NC2(C)C)cc1", "note": "(stereo not drawn) [TCMDC-131784]", "% Inhibition": 25.06},
      {"smiles": "O=C(Nc1cccc2ccccc12)N1CCC(NS(=O)(=O)c2cccc(C(F)(F)F)c2)CC1", "note": "[TCMDC-139437]", "% Inhibition": -43.48},
      {"smiles": "O=c1[nH]c2c(cc1CNC1CCCCC1)c(-c1cccc(F)c1)nn2-c1ccccc1", "note": "[TCMDC-125867]", "% Inhibition": 39.49},
      {"smiles": "CN1CCCN(Cc2cccc(-c3cccc(NC(=O)c4ccc(Cl)cc4)c3)c2)CC1", "note": "[TCMDC-132653]", "% Inhibition": 14.2},
      {"smiles": "COc1ccc(S(=O)(=O)N(CC(=O)NN=C(C)c2cccs2)c2cc(C)cc(C)c2)cc1OC", "note": "[TCMDC-125737]", "% Inhibition": 0.7472},
      {"smiles": "CCNc1cc(C(=O)N[C@@H](Cc2ccccc2)[C@H](O)CNC(C)(C)c2cccc(OC)c2)cc(N2CCCC2=O)c1", "note": "[TCMDC-138895]", "% Inhibition": -11.4},
      {"smiles": "O=C(Cc1c[nH]cn1)Nc1cccc(-c2ccc(-c3nc4cc(F)ccc4[nH]3)s2)c1", "note": "[TCMDC-136953]", "% Inhibition": 5.637},
      {"smiles": "NCC1(c2nc(-c3ccc(Cl)c(O)c3)c(-c3ccncc3)[nH]2)CCCCC1", "note": "[TCMDC-141154]", "% Inhibition": 57.41},
      {"smiles": "NC(=O)COc1cccc2c1CCN(CCN1CCC(NC(=O)c3ccc(-c4ccc(Cl)cc4)cc3)CC1)C2", "note": "[TCMDC-135479]", "% Inhibition": -28.95},
      {"smiles": "Cc1cccc2nc(-c3ccc(-c4cccc(NC(=O)Nc5ccsc5)c4)s3)[nH]c12", "note": "[TCMDC-133208]", "% Inhibition": 8.037},
      {"smiles": "COc1cc(Nc2nccc(NCC(O)c3ccc(C(F)(F)F)cc3)n2)cc(OC)c1OC", "note": "(stereo not drawn) [TCMDC-136589]", "% Inhibition": -6.814},
      {"smiles": "CCC(C(C)C)n1ccc2c3c(N)nc(N)nc3ccc21", "note": "(stereo not drawn) [TCMDC-137872]", "% Inhibition": 10.31},
      {"smiles": "O=C(NC1CCN(Cc2ccccc2)CC1)c1cc(-c2cccnc2)nc2ccc(Cl)cc12", "note": "[TCMDC-125223]", "% Inhibition": -0.2191},
      {"smiles": "CC1CN(c2cc(=O)n(Cc3cccc(NC(=O)Nc4ccc(-c5ccccc5)cc4)c3)cn2)CC(C)N1", "note": "(stereo not drawn) [TCMDC-133365]", "% Inhibition": -7.987},
      {"smiles": "COc1cc2ncnc(Nc3ccc(OCc4ccccc4)c(I)c3)c2cc1OC", "note": "[TCMDC-131944]", "% Inhibition": -25.01},
      {"smiles": "Cc1cccc2[nH]c(-c3ccc(-c4ccc(CN5CCN(CCC#N)CC5)cc4)cc3)nc12", "note": "[TCMDC-133867]", "% Inhibition": -11.37},
      {"smiles": "NC(=NCc1ccccc1Cl)NCCc1c[nH]c2ccccc12", "note": "[TCMDC-138012]", "% Inhibition": -46.58},
      {"smiles": "O=C(NNC(=O)c1ccc(CN2CCC(c3nc4ccccc4[nH]3)CC2)cc1)Nc1ccc(Oc2ccccc2)cc1", "note": "[TCMDC-135310]", "% Inhibition": 0.2458},
      {"smiles": "CN(c1ccc(NC(=O)CCOc2ccccc2)cc1)C1CCN(Cc2cccc(O)c2)CC1", "note": "[TCMDC-134988]", "% Inhibition": 49.59},
      {"smiles": "Brc1cc(Br)c2c(c1)C(NCCCNC1CCNc3c(Br)cc(Br)cc31)CCN2", "note": "(stereo not drawn) [TCMDC-140067]", "% Inhibition": -3.983},
      {"smiles": "COc1cc2nc(N3CCC(CNC(=O)c4ccc(-c5ccc(-c6noc(C)n6)cc5C)cc4)CC3)nc(N)c2cc1OC", "note": "[TCMDC-138155]", "% Inhibition": 105.9},
      {"smiles": "COc1ccc2nccc(N3CCC(SCCNS(=O)(=O)c4ccc5c(c4)OCCO5)C3)c2n1", "note": "(stereo not drawn) [TCMDC-134549]", "% Inhibition": -1.611},
      {"smiles": "CN(C(=O)Cc1ccc(Cl)cc1)C1CCN(CCCCCNC(=O)/C=C/c2ccc(Cl)c(Cl)c2)CC1", "note": "[TCMDC-139988]", "% Inhibition": -15.24},
      {"smiles": "N=C1NC(=O)C(=Cc2cn(-c3ccccc3)nc2-c2cccc(S(=O)(=O)N3CCCC3)c2)S1", "note": "[TCMDC-123756]", "% Inhibition": 0.418},
      {"smiles": "COc1cccc(CNC(=O)c2cc(CNCc3ccccc3)ccc2-c2cccc(CNCc3ccc(-c4ccccc4)cc3)c2)c1", "note": "[TCMDC-139616]", "% Inhibition": 14.44},
      {"smiles": "Cc1cccc2c(C(=O)NC3CCN(Cc4ccccc4)CC3)cc(-c3cccnc3)nc12", "note": "[TCMDC-124900]", "% Inhibition": 15.64},
      {"smiles": "Cc1nc(N)nc(N)c1-c1ccc(Br)c(Br)c1", "note": "[TCMDC-137372]", "% Inhibition": 14.5},
      {"smiles": "CN(C)Cc1ccc(-c2ccc(NC(=O)c3ccc4c(=O)n(Cc5ccoc5)cnc4c3)cc2)cc1", "note": "[TCMDC-132368]", "% Inhibition": 79.58},
      {"smiles": "COc1ccc2nccc([C@@H](O)CN3CCC(NCc4cc5cc([N+](=O)[O-])ccc5[nH]4)CC3)c2c1", "note": "[TCMDC-140693]", "% Inhibition": 14.13},
      {"smiles": "COc1ccccc1N=C1SC(=Cc2cn(CC(=O)N3CCCc4ccccc43)c3ccccc23)C(=O)N1C1CCCCC1", "note": "[TCMDC-124809]", "% Inhibition": 13.24},
      {"smiles": "FC(F)(F)c1cc(CNCCCNc2nc3ccncc3[nH]2)ccc1Cl", "note": "[TCMDC-140508]", "% Inhibition": -5.854},
      {"smiles": "O=C(NCc1ccc(F)cc1)c1cc(Br)cc(N2CCN(c3ccncc3)CC2)c1", "note": "[TCMDC-135150]", "% Inhibition": 12},
      {"smiles": "FC(F)(F)c1ccc2c(NCCCNc3ccnc4cc(C(F)(F)F)ccc34)ccnc2c1", "note": "[TCMDC-137736]", "% Inhibition": 28.34},
      {"smiles": "Cc1cccc2[nH]c(-c3cccc(-c4ccc(NC(=O)COc5ccccc5C(N)=O)cc4)c3)nc12", "note": "[TCMDC-132131]", "% Inhibition": 84.32},
      {"smiles": "N#Cc1ccc(N2CCN(Cc3cccc(-c4ccc(-c5nc6cc(C(F)(F)F)ccc6[nH]5)s4)c3)CC2)nc1.O=C(O)C(F)(F)F", "note": "[TCMDC-133114]", "% Inhibition": -37.6},
      {"smiles": "COC(=O)c1cccc(CN(CCC(O)(C(F)(F)F)C(F)(F)F)C(=O)CC2CCCC2)c1", "note": "[TCMDC-133482]", "% Inhibition": 48.89},
      {"smiles": "CCCCn1c(Sc2ccc(C#N)c([N+](=O)[O-])c2)nnc1-c1cc(OC)cc(OC)c1", "note": "[TCMDC-135578]", "% Inhibition": 32.96},
      {"smiles": "COc1ccc(OCc2ccccn2)c(C2CCN(CCCCNC(=O)c3ccc(NC(=O)c4ccc(Cl)cc4)cc3)CC2)c1", "note": "[TCMDC-138311]", "% Inhibition": -15.54},
      {"smiles": "O=C(Nc1ccc(-c2ccccc2)cc1)Nc1cccc(Cn2nc(Cl)c(N3CCCNCC3)cc2=O)c1", "note": "[TCMDC-141695]", "% Inhibition": 3.325},
      {"smiles": "O=C(Nc1cccc(-c2ccc(-c3nc4ccc(F)cc4[nH]3)cc2)c1)c1csnn1", "note": "[TCMDC-136900]", "% Inhibition": -0.6993},
      {"smiles": "CCNc1cc(C(=O)N[C@@H](Cc2ccccc2)[C@H](O)CNC(CC)c2cccc(Cl)c2)cc(N2CCCC2=O)c1", "note": "(stereo partly drawn) [TCMDC-135264]", "% Inhibition": 64.68},
      {"smiles": "COc1ccccc1C1CCN(Cc2csc(NC(=O)c3ccc(-c4ccc(C(F)(F)F)cc4)cc3)n2)CC1", "note": "[TCMDC-138781]", "% Inhibition": -44.16},
      {"smiles": "CN(C)c1nc(NCc2ccccc2)nc(N/N=C/c2cc([N+](=O)[O-])ccc2O)n1", "note": "[TCMDC-124126]", "% Inhibition": 65.13},
      {"smiles": "CC(C)N1CCC(N(Cc2ccc(-c3ccc(Cl)cc3)cc2)C(=O)Cn2c(CCc3cccc(F)c3F)nc(=O)c3ccccc32)CC1", "note": "[TCMDC-141368]", "% Inhibition": 117.4},
      {"smiles": "COc1ccc(CNc2ccc3nc(N)nc(N)c3c2)cc1", "note": "[TCMDC-139002]", "% Inhibition": 12.04}
    ]}
  ]
}
